Measurements from PubChem BioAssay (Tox21).
Inconclusive results are not listed. Activity calls are given as the source filed them. Unless noted, calls follow the shape of the full dose curve.

Key:
[1] = qHTS assay to identify small molecule agonists of the peroxisome proliferator-activated receptor delta (PPARd) signaling pathway - cell viability counter screen (AID 743211; active = well fitted curve in the direction sought with a large enough effect in the repeat runs; an effect the other way counts as inactive or inconclusive; also: nearly all actives have a fitted effect of over 55% in size; also: potency is read from the fitted curve at half-maximal effect)
In short: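 Viability of GeneBLAzer PPARd UAS-bla HEK293H cells was assessed after 17 h compound incubation at 37C, using CellTiter-Glo reagent added after the reporter read and luminescence recorded 30 min later.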

[2] = molecular target: Peroxisome proliferator-activated receptor delta (Homo sapiens) (UniProt Q03181); assay: qHTS assay to identify small molecule agonists of the peroxisome proliferator-activated receptor delta (PPARd) signaling pathway (AID 743212);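 also: HEK293H cells with PPARd UAS beta-lactamase reporter GeneBLAzer system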; also: potency is read from the fitted curve at half-maximal effect
Peroxisome proliferator-activated receptor delta (Homo sapiens), sequence (Q03181 whole entry, looked up): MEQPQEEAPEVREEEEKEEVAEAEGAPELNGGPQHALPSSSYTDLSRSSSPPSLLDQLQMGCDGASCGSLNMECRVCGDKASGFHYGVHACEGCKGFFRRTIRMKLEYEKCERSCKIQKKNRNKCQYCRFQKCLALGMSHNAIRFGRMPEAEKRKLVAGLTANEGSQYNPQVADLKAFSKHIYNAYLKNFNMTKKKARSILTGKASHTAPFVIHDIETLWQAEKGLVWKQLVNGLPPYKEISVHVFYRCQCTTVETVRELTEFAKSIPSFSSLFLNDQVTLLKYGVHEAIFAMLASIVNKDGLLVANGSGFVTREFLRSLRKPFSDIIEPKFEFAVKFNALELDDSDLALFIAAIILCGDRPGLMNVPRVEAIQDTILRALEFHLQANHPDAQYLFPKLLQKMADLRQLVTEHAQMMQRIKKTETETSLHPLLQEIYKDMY
In short: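 Beta-lactamase reporter read by fluorescence (LiveBLAzer B/G FRET, 2 h, room temperature). Test agents, in DMSO, incubated at 37 C with PPARd-bla HEK293H cells.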

[3] = molecular target: Peroxisome proliferator-activated receptor delta (Homo sapiens) (UniProt Q03181); assay: qHTS assay to identify small molecule antagonists of the peroxisome proliferator-activated receptor delta (PPARd) signaling pathway (AID 743215; active = well fitted inhibition curve with a large enough effect in the signal ratio in the repeat runs, not every such curve was filed as active; the % refers to the signal ratio;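 also: cells stimulated with agonist L165041 at 300 nM final during compound exposure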; also: potency is read from the fitted curve at half-maximal effect)
In short: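 Agonist L165041 (300 nM final) added with compound to PPARd-bla HEK293H UAS-bla reporter cells; 17 h incubation at 37 C. Read-out: LiveBLAzer FRET substrate, 2 h at room temperature, fluorescence intensity.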

[4] = qHTS assay to identify small molecule antagonists of the farnesoid-X-receptor (FXR) signaling pathway - cell viability counter screen (AID 743221; active = well fitted cell-killing curve with a large enough effect in the repeat runs, not every such curve was filed as active; also: % is scaled to controls: 0 for no effect and ±100 for the full control effect; nearly all actives have a fitted effect of over 50% in size)
In short: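 Quantitative HTS of the Tox21 10K library run in parallel with the beta-lactamase reporter read. HEK 293T cells carrying a UAS-driven bla reporter got compound and 50 uM CDCA (final) for 16 h; ATP-based luminescence followed.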

[5] = molecular target: Vitamin D3 receptor (Homo sapiens) (UniProt P11473); assay: qHTS assay to identify small molecule antagonists of the vitamin D receptor (VDR) signaling pathway (AID 743223; active = well fitted inhibition curve with a large enough effect in the signal ratio in the repeat runs, not every such curve was filed as active; the % refers to the signal ratio; also: % is scaled to controls: 0 for no effect and ±100 for the full control effect)
Vitamin D3 receptor (Homo sapiens), sequence (P11473 whole entry, looked up): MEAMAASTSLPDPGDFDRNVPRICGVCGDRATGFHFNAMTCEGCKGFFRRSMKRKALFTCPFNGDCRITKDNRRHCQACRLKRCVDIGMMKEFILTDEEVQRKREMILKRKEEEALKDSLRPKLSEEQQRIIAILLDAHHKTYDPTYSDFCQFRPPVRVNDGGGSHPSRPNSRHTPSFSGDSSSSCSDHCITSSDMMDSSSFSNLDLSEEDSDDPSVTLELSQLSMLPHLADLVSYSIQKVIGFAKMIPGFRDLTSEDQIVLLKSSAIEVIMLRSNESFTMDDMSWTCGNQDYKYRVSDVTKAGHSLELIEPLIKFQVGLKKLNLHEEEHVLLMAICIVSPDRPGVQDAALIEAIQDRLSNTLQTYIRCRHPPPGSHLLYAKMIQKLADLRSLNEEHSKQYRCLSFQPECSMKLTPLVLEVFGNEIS
In short: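 Fluorescence from LiveBLAzer B/G FRET substrate, read after 2 h at room temperature, reflects beta-lactamase reporter activity in VDR-bla cells treated 16 h at 37C with compounds and agonist 1alpha,25-dihydroxyvitamin D3 (3 nM final).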

[6] = qHTS assay to identify small molecule agonists of the vitamin D receptor (VDR) signaling pathway - cell viability counter screen (AID 743224; active = well fitted curve in the direction sought with a large enough effect in the repeat runs; an effect the other way counts as inactive or inconclusive; also: nearly all actives have a fitted effect of over 50% in size; also: potency is read from the fitted curve at half-maximal effect)
In short: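 Counter screen run in the same wells as the VDR-bla reporter assay: CellTiter-Glo luminescence, 30 min at room temperature, after 16 h compound treatment at 37C of cells pre-plated for 4 h.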

[7] = qHTS assay to identify small molecule agonists of the NFkB signaling pathway (AID 1159509; active = well fitted curve in the direction sought with a large enough effect in the signal ratio in the repeat runs, not every such curve was filed as active; the % refers to the signal ratio; also: series mostly up to about 61 µM; % is scaled to controls: 0 for no effect and ±100 for the full control effect)
In short: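 Beta-lactamase reporter assay run in quantitative high-throughput format on an NF-kB-responsive ME-180 line, with 5 hr compound treatment and a FRET-based blue/green fluorescence readout.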

[8] = qHTS assay to identify small molecule agonists of the NFkB signaling pathway - cell viability counter screen (AID 1159515); also: series mostly up to about 61 µM; % is scaled to controls: 0 for no effect and ±100 for the full control effect; nearly all actives have a fitted effect of over 55% in size
In short: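 Read by CellTiter-Glo luminescence (30 min, room temperature) in the wells also used for the beta-lactamase FRET read. ME-180 NFkB-bla cells at 2,000 per well were plated overnight, then exposed to compound for 5 hr at 37 C.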

[9] = qHTS assay to identify small molecule agonists of the endoplasmic reticulum stress response signaling pathway (AID 1159516; active = well fitted activation curve with a large enough effect in the signal ratio in the repeat runs, not every such curve was filed as active; the % refers to the signal ratio; also: % is scaled to controls: 0 for no effect and ±100 for the full control effect)
In short: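 Ratiometric FRET readout (405 nm excitation; 460 and 530 nm emission) of a beta-lactamase gene driven by the ER stress response element, after 2 hr substrate loading. HeLa ESRE-bla cells were seeded overnight and treated with compounds for only 5 hr at 37 C.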

[10] = qHTS assay to identify small molecule agonists of the endoplasmic reticulum stress response signaling pathway - cell viability counter screen (AID 1159517); also: series mostly up to about 61 µM; % is scaled to controls: 0 for no effect and ±100 for the full control effect; nearly all actives have a fitted effect of over 50% in size
In short: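 Cytotoxicity of test compounds toward ESRE-bla HeLa cells was assessed after 5 hr exposure. The luminescent CellTiter-Glo signal was measured 30 min after reagent addition.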

[11] = qHTS assay to identify small molecule agonists of the AP-1 signaling pathway - cell viability counter screen (AID 1159525); also: nearly all actives have a fitted effect of over 55% in size
In short: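 Each titration point was normalised to DMSO and tetra n-octyl ammonium bromide controls. The read was Cell Titer Glo luminescence after 30 min at RT, following 5 h compound exposure of ME-180 AP-1-bla cells at 37 °C.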

[12] = qHTS assay to identify small molecule agonists of the farnesoid-X-receptor (FXR) signaling pathway - cell viability counter screen (AID 743218; active = well fitted curve in the direction sought with a large enough effect in the repeat runs; an effect the other way counts as inactive or inconclusive; also: % is scaled to controls: 0 for no effect and ±100 for the full control effect; nearly all actives have a fitted effect of over 45% in size)
In short: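 Viability counter screen in the same wells: CellTiter-Glo luminescence, 30 min room-temperature incubation, measured after the beta-lactamase read. Cells were GeneBLAzer FXR-UAS-bla HEK 293T, compound-treated 16 h at 37C.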

[13] = molecular target: Bile acid receptor (Homo sapiens) (UniProt Q96RI1); assay: qHTS assay to identify small molecule agonists of the farnesoid-X-receptor (FXR) signaling pathway (AID 743220; active = well fitted activation curve with a large enough effect in the signal ratio in the repeat runs, not every such curve was filed as active; the % refers to the signal ratio; also: potency is read from the fitted curve at half-maximal effect)
Bile acid receptor (Homo sapiens), sequence (Q96RI1 whole entry, looked up): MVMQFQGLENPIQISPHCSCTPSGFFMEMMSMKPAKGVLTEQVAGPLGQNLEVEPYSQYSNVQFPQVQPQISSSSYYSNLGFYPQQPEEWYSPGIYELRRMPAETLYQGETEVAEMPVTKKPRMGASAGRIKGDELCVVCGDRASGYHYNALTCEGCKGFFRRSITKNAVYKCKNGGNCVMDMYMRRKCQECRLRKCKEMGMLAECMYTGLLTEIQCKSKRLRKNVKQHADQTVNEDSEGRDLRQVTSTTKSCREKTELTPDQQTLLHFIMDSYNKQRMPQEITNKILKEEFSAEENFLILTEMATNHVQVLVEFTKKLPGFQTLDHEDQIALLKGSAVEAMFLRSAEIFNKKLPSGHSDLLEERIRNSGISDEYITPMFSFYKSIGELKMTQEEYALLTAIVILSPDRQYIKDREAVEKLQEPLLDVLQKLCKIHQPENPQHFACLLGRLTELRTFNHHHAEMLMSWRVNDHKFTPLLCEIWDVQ
In short: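 FXR-UAS-bla HEK 293T cells carrying a UAS-driven beta-lactamase reporter were plated for 5 h at 37C/5% CO2, then exposed to DMSO-dissolved Tox21 10K compounds for 16 h at 37C. A LiveBLAzer B/G FRET substrate was loaded for 2 h at room temperature before fluorescence reading.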

[14] = qHTS assay to identify small molecule antagonists of the vitamin D receptor (VDR) signaling pathway - cell viability counter screen (AID 743225; active = well fitted curve in the direction sought with a large enough effect in the repeat runs; an effect the other way counts as inactive or inconclusive; also: % is scaled to controls: 0 for no effect and ±100 for the full control effect; nearly all actives have a fitted effect of over 50% in size)
In short: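 Cells (VDR-UAS-bla HEK 293T) are plated, rested 4 h at 37C, dosed with compound and 3 nM final 1-alpha,25-dihydroxy vitamin D3, and incubated 16 h. Viability is taken from CellTiter-Glo luminescence in the reporter wells.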

[15] = molecular target: Bile acid receptor (Homo sapiens) (UniProt Q96RI1); assay: qHTS assay to identify small molecule antagonists of the farnesoid-X-receptor (FXR) signaling pathway (AID 743217; active = well fitted inhibition curve with a large enough effect in the signal ratio in the repeat runs, not every such curve was filed as active; the % refers to the signal ratio; also: potency is read from the fitted curve at half-maximal effect)
In short: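 Antagonist mode: chenodeoxycholic acid at 50 uM final stimulates a UAS-driven beta-lactamase reporter in HEK 293T FXR-bla cells during 16 h, 37C compound exposure. Read-out is FRET substrate fluorescence after 2 h at room temperature.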

[16] = molecular target: Vitamin D3 receptor (Homo sapiens) (UniProt P11473); assay: qHTS assay to identify small molecule agonists of the vitamin D receptor (VDR) signaling pathway (AID 743222); also: % is scaled to controls: 0 for no effect and ±100 for the full control effect
In short: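 Agonist mode, beta-lactamase reporter: fluorescence from LiveBLAzer B/G FRET substrate (2 h, room temperature) read after 16 h compound treatment at 37 C of VDR-bla cells, which were pre-incubated 4 h after seeding.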

[17] = qHTS assay to identify small molecule antagonists of the retinoid-related orphan receptor gamma (ROR-gamma) signaling pathway - cell viability counter screen (AID 1159520; active = well fitted curve in the direction sought with a large enough effect in the repeat runs; an effect the other way counts as inactive or inconclusive)
In short: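 Tet-on ROR gamma CHO cells (1,000/well) were plated 4 hr, given compounds in DMSO for 2 hr at 37 C, then induced with 1 uM final doxycycline for 16 hr. Viability was read as ATP by CellTiter-Glo luminescence after 30 min.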

[18] = molecular target: Nuclear receptor ROR-gamma (Homo sapiens) (UniProt P51449); assay: qHTS assay to identify small molecule antagonists of the retinoid-related orphan receptor gamma (ROR-gamma) signaling pathway (AID 1159521; active = well fitted curve in the direction sought with a large enough effect in the repeat runs; an effect the other way counts as inactive or inconclusive)
In short: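 RORγ antagonism is scored from reduced reporter luminescence in Tet-on CHO cells. Induction used 1 uM final doxycycline hyclate for 16 h at 37 C, following a 2 h compound exposure.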

[19] = qHTS assay to identify small molecule agonists of the AP-1 signaling pathway (AID 1159526); also: % is scaled to controls: 0 for no effect and ±100 for the full control effect
[20] = qHTS assay to identify small molecule antagonists of the peroxisome proliferator-activated receptor delta (PPARd) signaling pathway - cell viability counter screen (AID 743213; active = well fitted curve in the direction sought with a large enough effect in the repeat runs; an effect the other way counts as inactive or inconclusive; also: nearly all actives have a fitted effect of over 50% in size; also: potency is read from the fitted curve at half-maximal effect)
In short: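 Viability counter-screen, qHTS format: PPARd-bla HEK293H, L165041 300 nM final, 17 h compound exposure at 37 C, CellTiter-Glo luminescence after 30 min RT.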

CCCCN(CCCC)C(=S)SSC(=S)N(CCCC)CCCC
inactive: Potency [1] | Potency [2] | Potency [4] | outcome [5] | outcome [7] | outcome [8] | outcome [9] | outcome [10] | outcome [11]
active: Potency [3] 21.7 µM | Potency [6] 12.2 µM

COCCOC(=O)C1=C(C)NC(C)=C(C(=O)OC/C=C/c2ccccc2)C1c1cccc([N+](=O)[O-])c1 (stereo not given)
inactive: Potency [3] | Potency [12] | Potency [4] | outcome [5] | Potency [6] | Potency [14] | outcome [7] | outcome [8] | outcome [9] | outcome [10] | outcome [11]
active: Potency [13] 9.44 µM

c1ccc(COCc2ccccc2)cc1
inactive: Potency [1] | Potency [3] | Potency [15] | Potency [12] | Potency [13] | Potency [4] | outcome [16] | outcome [5] | Potency [6] | Potency [14] | outcome [7] | outcome [8] | outcome [9] | Potency [17] | Potency [18] | outcome [11] | outcome [19]

Cc1nc2ccccc2s1
inactive: Potency [1] | Potency [20] | Potency [3] | Potency [12] | Potency [4] | outcome [16] | Potency [6] | Potency [14] | outcome [7] | outcome [8] | outcome [9] | Potency [18] | outcome [11] | outcome [19]

CC1(C)C(=O)N(Br)C(=O)N1Cl
inactive: Potency [1] | Potency [2] | Potency [20] | Potency [3] | Potency [12] | Potency [4] | outcome [16] | outcome [5] | Potency [6] | Potency [14] | outcome [7] | outcome [8] | outcome [9] | outcome [10]

CC(C)CCCCCCOC(=O)CCCCC(=O)OCCCCCCC(C)C
inactive: Potency [1] | Potency [2] | Potency [20] | Potency [3] | Potency [15] | Potency [12] | Potency [13] | Potency [4] | outcome [16] | outcome [5] | Potency [6] | Potency [14] | outcome [7] | outcome [8] | outcome [9] | outcome [10] | outcome [11]

CC1(C)C2=CCCC(C)(C)[C@]23CC[C@H]1C3
inactive: Potency [2] | Potency [20] | Potency [3] | Potency [15] | Potency [13] | Potency [4] | outcome [16] | outcome [5] | Potency [6] | outcome [7] | outcome [8] | outcome [9] | outcome [10] | outcome [11] | outcome [19]

CCCc1c(OCCCOc2ccc(OCC(=O)O)cc2)ccc(C(C)=O)c1O
inactive: Potency [15] | Potency [4] | outcome [5] | Potency [6] | Potency [14] | outcome [7] | outcome [8] | outcome [9] | outcome [10] | outcome [11]
active: Potency [2] 0.011 µM

CCCCCCCC/C=C\CCCCCCCC(=O)OC(CO)CO
inactive: Potency [12] | Potency [4] | Potency [6] | outcome [7] | outcome [8] | outcome [9] | outcome [10] | outcome [11] | outcome [19]

CN1CCN(c2c(F)cc3c(=O)c(C(=O)O)cn4c3c2OCN4C)CC1
inactive: Potency [1] | Potency [2] | Potency [3] | Potency [4] | Potency [6] | Potency [14] | outcome [8] | outcome [9] | outcome [10] | activity, negative = cytotoxicity [17] 0.283% [at 19 µM] | activation [19] 4.3% [at 15.8 µM]

CN(C)CCOC1=Cc2ccccc2Sc2ccc(Cl)cc21
inactive: Potency [2] | Potency [15] | Potency [13] | outcome [16] | Potency [6] | outcome [8] | outcome [9] | outcome [10] | Potency [17] | outcome [11]
active: Potency [1] 26.6 µM | Potency [20] 26.6 µM

CC(=O)Oc1ccc2c(c1)CC[C@@H]1[C@@H]2CC[C@]2(C)[C@@H](O)CC[C@@H]12
active: Potency [15] 29.8 µM
inactive: Potency [1] | Potency [2] | Potency [20] | Potency [3] | Potency [12] | Potency [13] | Potency [4] | outcome [16] | outcome [5] | Potency [6] | Potency [14] | outcome [8] | outcome [9] | outcome [10] | Potency [17] | outcome [19]
